# Reference: PubChem BioAssay (EPA / NIEHS)
# Results filed as inconclusive are left out. Calls of active or inactive are those of the source. How the source made its calls, unless noted: active means hit-call score of the fitted dose curve at least 0.9, where 1 is the maximum; inactive means score below 0.9.
# Legend:
# [1] = read-out: E-selectin (Homo sapiens) (UniProt P16581); assay: BSK_LPS_Eselectin: BioMAP Diversity Plus: LPS Assay for Eselectin Biomarker Activity (AID 2283077); settings: primary human HUVEC with PBMC; actives raise or lower the signal
# Outline: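 Primary human vascular co-culture (endothelium plus PBMC) was dosed with chemical, then E-selectin quantified by ELISA at 24 h. Endpoint values derive from bidirectional curve fitting relative to DMSO.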
# [2] = read-out: Interleukin-8 (IL8), CXCL8 (gene 3576); assay: BSK_LPS_IL8: BioMAP Diversity Plus: LPS Assay for Interleukin-8 (IL8) Biomarker Activity (AID 2283078); settings: primary human HUVEC with PBMC; actives raise or lower the signal
# Outline: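 Readout is IL-8 by ELISA, taken 24 h after compounds were added to LPS-stimulated endothelial/PBMC co-cultures. Both increases and decreases relative to DMSO control were scored through bidirectional fitting.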
# [3] = BSK_LPS_SRB: Viability Assessment in the BioMAP Diversity Plus: LPS Assay (AID 2283079); settings: primary human HUVEC with PBMC;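 further: total protein by sulforhodamine B absorbance as a cytotoxicity measure; measured one day after compound addition; fitted in both directions against DMSO so loss or gain of signal counts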
# Outline: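 Readout is SRB absorbance at 560 nm (0.1% stain, TCA-fixed parallel cultures) as a total-protein cytotoxicity measure. Cells: primary human umbilical vein endothelium plus peripheral blood mononuclear cells, 24 h after chemical exposure; DMSO served as baseline.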
# [4] = read-out: Monocyte Chemoattractant Protein-1 (MCP1), CCL2 (gene 6347); assay: BSK_LPS_MCP1: BioMAP Diversity Plus: LPS Assay for Monocyte Chemoattractant Protein-1 (MCP1) Biomarker Activity (AID 2283081); settings: primary human HUVEC with PBMC; actives raise or lower the signal
# Outline: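 Human endothelial–PBMC co-cultures were dosed with chemical, then LPS-driven MCP-1 levels were quantified by ELISA at 24 h. Activity in either direction was fitted versus DMSO negative control.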
# [5] = BSK_LPS_PGE2: BioMAP Diversity Plus: LPS Assay for Prostaglandin E2 (PGE2) Biomarker Activity (AID 2283082); settings: primary human HUVEC with PBMC; actives raise or lower the signal
# Outline: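 HUVEC plus human PBMC co-culture stimulated with LPS; secreted PGE2 quantified by ELISA 24 h after chemical dosing. Activity fitted bidirectionally against DMSO baseline; parallel SRB staining (0.1% SRB after 10% TCA fixation, 560 nm) flags overt cytotoxicity.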
# [6] = read-out: Macrophage colony-stimulating factor (MCSF), CSF1 (gene 1435); assay: BSK_LPS_MCSF: BioMAP Diversity Plus: LPS Assay for Macrophage colony-stimulating factor (MCSF) Biomarker Activity (AID 2283083); settings: primary human HUVEC with PBMC; actives raise or lower the signal
# Outline: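 ELISA readout of M-CSF after 24 h compound exposure in a human endothelial/PBMC co-culture. Activity, in either direction, is fitted relative to DMSO vehicle.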
# [7] = read-out: Tissue Factor, F3 (gene 2152); assay: BSK_LPS_TissueFactor: BioMAP Diversity Plus: LPS Assay for Tissue Factor Biomarker Activity (AID 2283084); settings: primary human HUVEC with PBMC; actives raise or lower the signal
# Outline: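 ELISA signal for cell-surface Tissue Factor (CD142) was read 24 h after compound dosing of an LPS-stimulated human endothelial–PBMC primary co-culture. Gain or loss of signal was scored relative to DMSO.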
# [8] = read-out: Tumor necrosis factor (Homo sapiens) (UniProt P01375); assay: BSK_LPS_TNFa: BioMAP Diversity Plus: LPS Assay for Tumour Necrosis Factor alpha (TNFa) Biomarker Activity (AID 2283085); settings: primary human HUVEC with PBMC; actives raise or lower the signal
# Outline: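 Human umbilical vein endothelial cells co-cultured with PBMC and stimulated with LPS. TNFa was measured by ELISA 24 h after chemical dosing, fitted bidirectionally relative to DMSO.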
# [9] = read-out: Vascular cell adhesion molecule 1 (VCAM1), VCAM1 (gene 7412); assay: BSK_LPS_VCAM1: BioMAP Diversity Plus: LPS Assay for Vascular cell adhesion molecule 1 (VCAM1) Biomarker Activity (AID 2283086); settings: primary human HUVEC with PBMC; actives raise or lower the signal
# Outline: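 Human umbilical vein endothelial cells co-cultured with PBMC and stimulated with LPS; VCAM-1 measured by ELISA 24 h after dosing. Bidirectional curve fitting against DMSO baseline; cytotoxicity tracked in parallel by SRB total-protein staining.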
# CD40, CD40 (gene 958) = assay: BSK_SAg_CD40: BioMAP Diversity Plus: SAg Assay for CD40 Biomarker Activity (AID 2283088); settings: primary human HUVEC with PBMC; actives raise or lower the signal
# Outline: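 Compounds were dosed onto a human primary endothelial–PBMC co-culture, and after 24 h CD40 was quantified by ELISA using a fluorescence signal. Activity in either direction was fitted relative to DMSO.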
# CD69, CD69 (gene 969) = assay: BSK_SAg_CD69: BioMAP Diversity Plus: SAg Assay for CD69 Biomarker Activity (AID 2283089); settings: primary human HUVEC with PBMC; actives raise or lower the signal
# Outline: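 Endothelial/PBMC co-culture; chemical added; 24 h incubation; CD69 ELISA with fluorescence detection; bidirectional fit vs DMSO.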
# [10] = read-out: Monocyte Chemoattractant Protein-1 (MCP1), CCL2 (gene 6347); assay: BSK_SAg_MCP1: BioMAP Diversity Plus: SAg Assay for Monocyte Chemoattractant Protein-1 (MCP1) Biomarker Activity (AID 2283090); settings: primary human HUVEC with PBMC; actives raise or lower the signal
# Outline: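 MCP-1 levels in the endothelial–PBMC SAg co-culture were quantified by ELISA at 24 h post-dosing; both increases and decreases versus DMSO scored. Cytotoxicity monitored by SRB total protein in parallel cultures.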
# [11] = read-out: E-selectin (Homo sapiens) (UniProt P16581); assay: BSK_SAg_Eselectin: BioMAP Diversity Plus: SAg Assay for Eselectin Biomarker Activity (AID 2283091); settings: primary human HUVEC with PBMC; actives raise or lower the signal
# Outline: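 Co-culture: HUVEC + PBMC. Dose compound; 24 h. ELISA for E-selectin. Bidirectional fit vs DMSO.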
# [12] = read-out: Monokine induced gamma interferon (MIG), CXCL9 (gene 4283); assay: BSK_SAg_MIG: BioMAP Diversity Plus: SAg Assay for Monokine induced gamma interferon (MIG) Biomarker Activity (AID 2283092); settings: primary human HUVEC with PBMC; actives raise or lower the signal
# Outline: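 Measures CXCL9 protein by ELISA in a human vascular primary-cell co-culture (umbilical vein endothelium with PBMC) 24 h after chemical addition. Activity is scored up or down from the DMSO control.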
# [13] = BSK_SAg_PBMCCytotoxicity: PBMC Cytotoxicity Assessment in the BioMAP Diversity Plus: SAg Assay (AID 2283093); settings: primary human HUVEC with PBMC;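 further: PBMC viability measured as Alamar Blue reduction fluorescence at 546/580 nm; fitted both ways against DMSO so a hit may be loss or gain of signal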
# Outline: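 HUVEC/PBMC co-culture; PBMC exposed to chemical 1 h before SEB and TSST-1 activation (20 ng/mL each), incubated 90 h, then Alamar Blue 6 h, fluorescence 546/580 nm. Bidirectional fit versus DMSO baseline.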
# [14] = BSK_SAg_Proliferation: Cell Proliferation Assessment in the BioMAP Diversity Plus: SAg Assay (AID 2283095); settings: primary human HUVEC with PBMC
# Outline: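 Human umbilical vein endothelial cells co-cultured with PBMC; sulforhodamine B total-protein staining (0.1% SRB after 10% TCA fixation, absorbance 560 nm) at 96 h in sub-confluent culture. Fitted bidirectionally against DMSO.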
# [15] = BSK_SAg_SRB: Viability Assessment in the BioMAP Diversity Plus: SAg Assay (AID 2283096); settings: primary human HUVEC with PBMC;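 further: cells read one day after compound addition; hits may be either gain or loss of signal compared with DMSO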
# Outline: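 Human umbilical vein endothelial cells co-cultured with PBMC, read 24 h after compound dosing. Total protein measured by sulforhodamine B staining (0.1% SRB after 10% TCA fixation, absorbance 560 nm); bidirectional fit versus DMSO baseline.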
# [16] = TOX21_p53_BLA_p2_viability: Viability Assessment in the Tox21 HCT-116 p53 Agonism Beta-lactamase Assay, Phase 2 (AID 2283591; active means hit-call score of the fitted dose curve at least 0.9, where 1 is the maximum;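 further: compound exposure lasted 16 h at 37 °C; actives lower the ATP signal meaning cytotoxicity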)
# Outline: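 HCT116 p53-bla cells, 4000/well, dosed after 5 h plating (217-fold dilution of DMSO stocks) and incubated 16 h at 37C. Viability taken as cellular ATP by CellTiter-Glo luminescence after 30 min RT; signal loss marks cytotoxicity.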
# [17] = TOX21_p53_BLA_p3_viability: Viability Assessment in the Tox21 HCT-116 p53 Agonism Beta-lactamase Assay, Phase 3 (AID 2283593; active means hit-call score of the fitted dose curve at least 0.9, where 1 is the maximum;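 further: cells exposed to compound for 16 h before reading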)
# Outline: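 HCT116 cells, 4000/well, dosed 5 h after plating by pin transfer (217-fold dilution from DMSO stock) and incubated 16 h at 37C, 5% CO2. Viability read as ATP luminescence with CellTiter-Glo after 30 min at room temperature.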
# [18] = target: Cellular tumor antigen p53 (Homo sapiens) (UniProt P04637); assay: TOX21_p53_BLA_p3_ratio: Tox21 HCT-116 p53 Agonism Beta-lactamase Assay, Ratio, Phase 3 (AID 2283596; active means hit-call score of the fitted dose curve at least 0.9, where 1 is the maximum)
# Chain of Cellular tumor antigen p53 (Homo sapiens) (P04637 whole entry, looked up): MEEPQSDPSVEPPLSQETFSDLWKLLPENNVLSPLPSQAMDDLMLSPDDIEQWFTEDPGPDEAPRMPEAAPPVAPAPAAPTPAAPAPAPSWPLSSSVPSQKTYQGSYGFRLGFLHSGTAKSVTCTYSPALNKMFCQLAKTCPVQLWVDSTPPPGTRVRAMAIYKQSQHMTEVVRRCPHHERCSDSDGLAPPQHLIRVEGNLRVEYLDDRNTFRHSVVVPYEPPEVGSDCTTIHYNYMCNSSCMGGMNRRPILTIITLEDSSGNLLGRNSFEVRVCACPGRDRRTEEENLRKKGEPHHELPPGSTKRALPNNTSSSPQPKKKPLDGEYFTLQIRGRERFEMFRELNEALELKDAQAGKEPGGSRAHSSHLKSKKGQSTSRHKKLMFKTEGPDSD
# Outline: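 HCT116 p53-bla cells (4000/well) given compound in DMSO (217-fold dilution) after 5 h, incubated 16 h at 37C. CCF4-AM substrate 2 h at room temperature; 460/530 nm emission ratio, gain fitted against DMSO.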
# [19] = TOX21_p53_BLA_p4_viability: Viability Assessment in the Tox21 HCT-116 p53 Agonism Beta-lactamase Assay, Phase 4 (AID 2283597; active means hit-call score of the fitted dose curve at least 0.9, where 1 is the maximum;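 further: hits lower the luminescence signal meaning cytotoxicity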)
# Outline: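 Cells plated, 5 h pre-incubation; DMSO compounds pinned (217-fold dilution); 16 h, 37C/5% CO2; CCF4-AM 2 h RT; CellTiter-Glo 30 min RT; luminescence read.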
# [20] = target: Cellular tumor antigen p53 (Homo sapiens) (UniProt P04637); assay: TOX21_p53_BLA_p5_ratio: Tox21 HCT-116 p53 Agonism Beta-lactamase Assay, Ratio, Phase 5 (AID 2283599; active means hit-call score of the fitted dose curve at least 0.9, where 1 is the maximum)
# Outline: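 HCT-116 p53-bla cells (4000/well) plated 5 h, dosed with compound (217-fold DMSO dilution) for 16 h at 37 C; CCF4-AM substrate 2 h at room temperature. Activity is the 460/530 nm emission ratio (405 nm excitation), fitted in gain-of-signal direction versus DMSO.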
# [21] = TOX21_p53_BLA_p5_viability: Viability Assessment in the Tox21 HCT-116 p53 Agonism Beta-lactamase Assay, Phase 5 (AID 2283600; active means hit-call score of the fitted dose curve at least 0.9, where 1 is the maximum)
# Outline: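 4000 cells/well; 5 h pre-incubation; DMSO compounds pin-transferred, 217-fold dilution; 16 h, 37C/5% CO2; CCF4-AM 2 h RT; CellTiter-Glo 30 min RT; luminescence.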
# [22] = target: Cellular tumor antigen p53 (Homo sapiens) (UniProt P04637); assay: TOX21_p53_BLA_p4_ratio: Tox21 HCT-116 p53 Agonism Beta-lactamase Assay, Ratio, Phase 4 (AID 2283601; active means hit-call score of the fitted dose curve at least 0.9, where 1 is the maximum)
# Outline: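 HCT-116 p53 beta-lactamase reporter cells (4000/well) preincubated 5 h, then compound (217-fold dilution of DMSO stock) for 16 h at 37C. CCF4-AM substrate added 2 h at room temperature; 460/530 nm emission ratio fitted upward versus DMSO.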
# [23] = CCTE_Shafer_MEA_acute_spike_number: CCTE's Neural Acute Assay for Total Number of Spikes, Shafer Lab (AID 2284008);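 further: curve fitted for decrease in spike count so AC50 reflects inhibitors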
# Outline: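 Read-out is the total spike count over 40 min, expressed as percent change from each well's own pre-treatment baseline and fitted in the loss direction against DMSO. Rat cortical neurons were exposed at 0.03-40 uM on DIV 13 or 15.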
# [24] = CCTE_Shafer_MEA_acute_burst_number: CCTE's Neural Acute Assay for Single-Electrode Bursts, Shafer Lab (AID 2284013)
# Outline: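 Primary rat cortical neurons on 16-electrode MEA wells, treated on DIV 13 or 15 with compound at 0.03-40 uM. Single-electrode burst count from 40-min recordings at 37 C before and after exposure; percent change from baseline per well, DMSO negative control.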
# [25] = CCTE_Shafer_MEA_acute_burst_duration_mean: CCTE's Neural Acute Assay for Mean Burst Duration, Shafer Lab (AID 2284014);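 further: hits are decreases in mean burst duration relative to DMSO controls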
# Outline: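 Rat primary cortical neurons on 48-well MEA, treated at DIV 13 or 15 with 0.03-40 uM in at least 3 wells. Value is percent change in mean burst duration, comparing 40 min recordings at 37 C before and during exposure.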
# [26] = CCTE_Shafer_MEA_acute_per_burst_spike_number_mean: CCTE's Neural Acute Assay for Average Number of Spikes Per Burst, Shafer Lab (AID 2284015);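 further: hits are decreases in mean spikes per burst versus baseline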
# Outline: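 Read-out: percent change in mean spikes per burst, each well's post-exposure 40-min recording versus its own 40-min baseline. Rat cortical cultures, DIV 13 or 15, compounds 0.03-40 uM; DMSO is negative control, loss-of-signal fitting.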
# Chain of E-selectin (Homo sapiens) (P16581 whole entry, looked up): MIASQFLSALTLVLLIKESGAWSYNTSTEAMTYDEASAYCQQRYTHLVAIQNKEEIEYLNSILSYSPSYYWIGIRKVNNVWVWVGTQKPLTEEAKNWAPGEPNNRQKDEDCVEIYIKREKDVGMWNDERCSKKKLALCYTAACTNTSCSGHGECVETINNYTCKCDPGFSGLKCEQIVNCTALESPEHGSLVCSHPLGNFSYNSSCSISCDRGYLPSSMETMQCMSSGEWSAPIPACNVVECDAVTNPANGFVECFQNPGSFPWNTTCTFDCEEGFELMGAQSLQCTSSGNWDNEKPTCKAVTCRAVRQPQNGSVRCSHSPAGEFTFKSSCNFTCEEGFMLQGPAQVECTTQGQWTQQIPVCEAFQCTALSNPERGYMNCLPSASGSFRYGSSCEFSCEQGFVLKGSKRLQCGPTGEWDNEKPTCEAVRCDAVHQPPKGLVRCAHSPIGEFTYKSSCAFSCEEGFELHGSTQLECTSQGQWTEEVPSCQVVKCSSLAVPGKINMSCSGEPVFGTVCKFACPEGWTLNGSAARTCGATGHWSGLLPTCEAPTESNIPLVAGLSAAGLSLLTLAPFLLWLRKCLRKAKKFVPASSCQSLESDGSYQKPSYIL
# Chain of Tumor necrosis factor (Homo sapiens) (P01375 whole entry, looked up): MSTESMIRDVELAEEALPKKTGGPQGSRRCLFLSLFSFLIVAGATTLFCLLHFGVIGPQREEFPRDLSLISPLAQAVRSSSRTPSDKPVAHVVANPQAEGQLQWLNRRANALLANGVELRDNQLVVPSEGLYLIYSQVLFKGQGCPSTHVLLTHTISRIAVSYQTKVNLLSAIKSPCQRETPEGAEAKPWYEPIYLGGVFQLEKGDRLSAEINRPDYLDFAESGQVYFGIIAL
structure (smiles),measurement,setting,value
CCCC[N+](CCCC)(CCCC)CCCC,outcome,[1],inactive
same,outcome,[2],inactive
same,outcome,[3],inactive
same,outcome,[4],inactive
same,outcome,[5],inactive
same,outcome,[6],inactive
same,outcome,[7],inactive
same,outcome,[8],inactive
same,outcome,[9],inactive
same,outcome,"CD40, CD40 (gene 958)",inactive
same,outcome,"CD69, CD69 (gene 969)",inactive
same,outcome,[10],inactive
same,outcome,[11],inactive
same,outcome,[12],inactive
same,outcome,[13],inactive
same,outcome,[14],inactive
same,outcome,[15],inactive
same,outcome,[16],inactive
same,outcome,[17],inactive
same,outcome,[18],inactive
same,outcome,[19],inactive
same,outcome,[20],inactive
same,outcome,[21],inactive
same,outcome,[22],inactive
same,AC50,[23],4.44 nM (active)
same,AC50,[24],1.52 nM (active)
same,AC50,[25],9590 nM (active)
same,AC50,[26],5440 nM (active)
